# Inconclusive results are not listed. Active and inactive are the calls of the source. How the source made its calls, unless noted: active means hit-call score of the fitted dose curve at least 0.9, where 1 is the maximum; inconclusive means response in the unintended direction; inactive means score below 0.9. Peptide text beside a SMILES is read from it.
# Columns and labels:
# [1] = CEETOX_H295R_MTT_cell_viability: Viability Assessment in the CeeTox HT-H295R MTT Assay (AID 2283718; active means hit-call score of the fitted dose curve at least 0.9, where 1 is the maximum; inactive means score below 0.9;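 on AC50: curve fitted both ways so AC50 may mark viability loss or gain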)
# In short: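 MTT reduction (0.5 mg/ml, 4 h at 37 C; absorbance at 570 and 650 nm) gave viability as background-corrected percent change versus controls. H295R cells had 48 h forskolin (10 uM) prestimulation, then 48 h chemical exposure at 0.1% DMSO.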
# [2] = molecular target: Luciferin 4-monooxygenase (Photinus pyralis) (UniProt P08659); assay: CCTE_Simmons_QuantiLum_inhib_2: CCTE's Firefly Luciferase Inhibition Assay, Simmons Lab (AID 2283767);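 on AC50: potency for inhibitors that lower luciferase luminescence relative to DMSO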
# Sequence of Luciferin 4-monooxygenase (Photinus pyralis) (P08659 whole entry, looked up): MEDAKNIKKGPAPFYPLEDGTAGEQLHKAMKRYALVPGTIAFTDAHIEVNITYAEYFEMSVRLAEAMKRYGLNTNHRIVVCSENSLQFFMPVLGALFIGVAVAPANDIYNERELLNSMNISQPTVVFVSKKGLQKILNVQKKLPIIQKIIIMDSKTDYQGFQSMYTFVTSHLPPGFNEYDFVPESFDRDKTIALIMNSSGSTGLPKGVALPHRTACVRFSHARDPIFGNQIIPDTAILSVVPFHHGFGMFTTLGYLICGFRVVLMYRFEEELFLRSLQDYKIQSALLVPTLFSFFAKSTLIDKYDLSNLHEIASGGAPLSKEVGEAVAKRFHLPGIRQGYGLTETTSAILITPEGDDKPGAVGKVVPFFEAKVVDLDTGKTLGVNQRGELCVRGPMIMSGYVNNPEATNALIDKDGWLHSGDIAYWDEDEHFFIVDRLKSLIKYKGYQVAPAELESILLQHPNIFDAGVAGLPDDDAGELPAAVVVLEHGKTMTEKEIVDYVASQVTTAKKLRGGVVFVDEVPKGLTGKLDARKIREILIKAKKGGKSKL
# In short: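 Cell-free recombinant firefly luciferase (5 ng/well) in 200mM potassium phosphate with 1 mg/ml BSA, 30 min at 37C with 8 concentrations from 5 nM to 87.5 uM [final], 0.5% DMSO. Luminescence read after D-luciferin (150uM)/dATP (147uM) reagent injection, pH 7.8; triplicates.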
# [3] = ACEA_AR_agonist_AUC_viability: ACEA Biosciences xCELLigence Real-Time Cell Analysis on Androgen Receptor Agonism for Viability (AID 2283775);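 on AC50: viability read 80 hours after compound addition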
# In short: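 Real-time impedance tracking of 22Rv1 growth, readings every 5 min for 5 h then hourly; area-under-curve viability endpoint at 80 hours, relative to DMSO. Compounds at eight concentrations, 1:4 steps, top 100 uM, n = 2.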
# [4] = ACEA_AR_antagonist_AUC_viability: ACEA Biosciences xCELLigence Real-Time Cell Analysis on Androgen Receptor Antagonism for Viability (AID 2283776);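 further: 22Rv1 human prostate cancer cells growing on impedance electrode plates; hits lower the growth signal relative to DMSO meaning cytotoxicity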
# In short: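 Real-time electrical impedance tracks 22Rv1 proliferation after continuous compound exposure (top 100 uM final, 1:4 steps, 8 concentrations). The 80 h area-under-curve serves as the cytotoxicity readout relative to DMSO.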
# [5] = ACEA_ER_AUC_viability: ACEA Biosciences xCELLigence Real-Time Cell Analysis on Estrogen Receptor Agonism for Viability (AID 2283782);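 further: hit means loss of impedance signal meaning reduced cell growth or viability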
# In short: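 T-47D; phenol red-free RPMI1640 + 10% CS-FBS; 8 conc., 1:4 serial, max 100 uM final, ≤0.5% DMSO; n = 2; continuous exposure; impedance monitored to 80 h post-dose; AUC vs DMSO.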
# [6] = STM_H9_NormalizedViability: Cytotoxicity Assessment at 120 hours in the Stemina devTOX quickPredict H9 human embryonic stem cell (hESC)-based Assay (AID 2283784)
# In short: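 Pluripotent H9 hESCs were exposed, with chemical and media replaced every 24 h. Viability was read by CellTiter-Fluor fluorescence, background-corrected and normalized to the 0.1% DMSO neutral control per plate. Loss of signal was fitted.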
# AR (gene 367) = AR (gene 367) (UniProt P10275); assay: ACEA_AR_antagonist_80hr: ACEA Biosciences xCELLigence Real-Time Cell Analysis on Androgen Receptor Antagonism for Proliferation (AID 2283787);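 further: 22Rv1 human prostate cancer cells with growth followed by electrical impedance; hits lower the impedance growth signal relative to DMSO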
# Sequence of AR (gene 367) (P10275 whole entry, looked up): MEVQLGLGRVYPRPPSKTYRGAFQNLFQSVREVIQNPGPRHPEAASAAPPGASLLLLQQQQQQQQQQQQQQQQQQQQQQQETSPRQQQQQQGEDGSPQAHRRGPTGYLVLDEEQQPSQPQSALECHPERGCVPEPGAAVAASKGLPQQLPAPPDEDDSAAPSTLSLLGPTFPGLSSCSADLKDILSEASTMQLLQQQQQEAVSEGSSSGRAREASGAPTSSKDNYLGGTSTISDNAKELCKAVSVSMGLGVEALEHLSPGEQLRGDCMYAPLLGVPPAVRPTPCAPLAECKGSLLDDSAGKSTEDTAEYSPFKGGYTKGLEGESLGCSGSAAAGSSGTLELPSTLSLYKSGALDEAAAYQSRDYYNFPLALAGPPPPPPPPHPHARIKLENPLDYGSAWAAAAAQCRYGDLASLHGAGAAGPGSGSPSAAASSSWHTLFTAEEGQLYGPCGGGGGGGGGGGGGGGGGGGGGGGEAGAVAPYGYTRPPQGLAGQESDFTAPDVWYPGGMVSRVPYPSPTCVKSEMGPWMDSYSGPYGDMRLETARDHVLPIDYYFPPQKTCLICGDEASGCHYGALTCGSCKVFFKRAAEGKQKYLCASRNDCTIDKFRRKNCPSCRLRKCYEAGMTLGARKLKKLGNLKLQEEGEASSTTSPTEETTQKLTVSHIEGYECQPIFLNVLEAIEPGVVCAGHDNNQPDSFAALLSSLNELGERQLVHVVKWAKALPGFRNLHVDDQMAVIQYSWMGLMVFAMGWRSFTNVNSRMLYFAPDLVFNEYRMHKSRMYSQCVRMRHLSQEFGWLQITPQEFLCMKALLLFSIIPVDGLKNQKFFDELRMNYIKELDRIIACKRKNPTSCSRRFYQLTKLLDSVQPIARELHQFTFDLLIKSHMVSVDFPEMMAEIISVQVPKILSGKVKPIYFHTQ
# In short: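 Growth-kinetic antagonist readout in 22Rv1 cells, taken 80 h after continuous compound exposure. Activity fitted as signal loss relative to DMSO negative control.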
structure (smiles),measurement,setting,value
CCOC(=O)C1=NN(c2ccc(Cl)cc2Cl)C(C)(C(=O)OCC)C1 (stereo unspecified),outcome,[1],inactive
CN(C)c1ccc2nc3ccc(=[N+](C)C)cc-3sc2c1,outcome,[1],inactive
same,AC50,[2],0.676 µM (active)
same,AC50,[3],20.4 µM (active)
same,AC50,[4],9.9 µM (active)
same,AC50,[5],16.5 µM (active)
same,AC50,[6],4.5 µM (active)
O=c1c(O)c(-c2ccc(O)cc2O)oc2cc(O)cc(O)c12,AC50,[2],68.3 µM (active)
CC12CCC(CC1)C(C)(C)O2,outcome,[3],inactive
CCN1CN(CC)CN(CC)C1,AC50,[1],0.396 µM (active)
same,outcome,[3],inactive
same,AC50,[5],66.4 µM (active)
N#Cc1ccc(C2CCCc3cncn32)cc1 (stereo unspecified),outcome,[1],inactive
same,outcome,[3],inactive
CCCCNS(=O)(=O)c1ccc(C)cc1,outcome,[3],inactive
C/C=C/C=C/CCCCCCCO,outcome,[2],inactive
same,AC50,[5],79.4 µM (active)
CC1=NN(c2ccc(S(=O)(=O)O)cc2)C(=O)C1N=Nc1ccccc1 (stereo unspecified),outcome,[2],inactive
same,outcome,[3],inactive
COc1ccc(C(=O)c2ccccc2)c(O)c1,outcome,[1],inactive
same,AC50,[2],53.6 µM (active)
same,outcome,[3],inactive
same,outcome,[4],inactive
same,outcome,[6],inactive
same,outcome,AR (gene 367),inactive
O=S(=O)(O)c1ccc(N=Nc2c(O)ccc3ccccc23)cc1,AC50,[2],24.3 µM (active)
same,outcome,[3],inactive
same,outcome,[4],inactive
O=C(OCc1ccccc1)c1ccc(O)cc1,AC50,[1],10.6 µM (active)
same,outcome,[3],inactive
same,AC50,[5],82.6 µM (active)
N#Cc1ccc(C(c2ccc(C#N)cc2)n2cncn2)cc1,outcome,[1],inactive
same,outcome,[2],inactive
same,AC50,[3],4.94 µM (active)
same,outcome,[5],inactive
same,outcome,AR (gene 367),inactive
CCCCCCOc1ccc(N)cc1,AC50,[2],28.7 µM (active)
same,AC50,[5],86.8 µM (active)
C=C[C@@]1(C)CC(=O)[C@]2(O)[C@@]3(C)[C@@H](O)CCC(C)(C)[C@@H]3[C@H](O)[C@H](OC(C)=O)[C@@]2(C)O1,outcome,[1],inactive
same,AC50,[3],6.78 µM (active)
same,outcome,[4],inactive
CCCCC/C=C\C/C=C\CCCCCCCC(=O)O,outcome,[2],inactive
same,outcome,[3],inactive
same,outcome,[4],inactive
same,AC50,[5],81.4 µM (active)
O=C(OCCc1ccccc1)c1ccccc1,outcome,[3],inactive
same,outcome,[4],inactive
same,AC50,[5],85.9 µM (active)
CC(C)COC(=O)CC(C(=O)OCC(C)C)S(=O)(=O)O (stereo unspecified),outcome,[3],inactive
same,outcome,[5],inactive
Fc1ccc(Br)cc1,outcome,[3],inactive
same,outcome,[5],inactive
CCCCCCC=O,outcome,[3],inactive
same,outcome,[4],inactive
Cc1cc(C)n(CO)n1,outcome,[3],inactive
same,outcome,[4],inactive
same,outcome,[5],inactive
C=C[Si](OCCOC)(OCCOC)OCCOC,outcome,[3],inactive
same,outcome,[5],inactive
COC(=O)[C@H](Cc1ccccc1)NC(=O)[C@@H](N)CC(=O)O (H-Asp-Phe-OMe),outcome,[3],inactive
same,outcome,[4],inactive

# From PubChem BioAssay (EPA / NIEHS)
